Screening results: PubChem BioAssay, The Scripps Research Institute Molecular Screening Center
This is a sample that favours compounds with a hit; in the whole collection about 3.5% have one here.
TEAD-YAP block: TEAD-YAP interaction inhibition; HEK-TIYL cells, TEAD-Gal4/YAP UAS-luciferase luminescence; inhibition, % at 9.12 µM; 1.4% of 640,000 active; AID 1259422; in the data active = inhibition above about 32%;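 note: 0% = median of test compound wells and 100% = reference inhibitor wells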
GPR151 activ: activates the human receptor GPR151. Q8TDV0. PathHunter beta-arrestin GPR151 cells, luminescence. activation, % at 11.2 µM. 1% of 650,000 active; in the data active = activation above about 4.9%;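 note: 0% = median of compound wells and 100% = cells with positive control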
Target sequence (Q8TDV0 whole entry, looked up): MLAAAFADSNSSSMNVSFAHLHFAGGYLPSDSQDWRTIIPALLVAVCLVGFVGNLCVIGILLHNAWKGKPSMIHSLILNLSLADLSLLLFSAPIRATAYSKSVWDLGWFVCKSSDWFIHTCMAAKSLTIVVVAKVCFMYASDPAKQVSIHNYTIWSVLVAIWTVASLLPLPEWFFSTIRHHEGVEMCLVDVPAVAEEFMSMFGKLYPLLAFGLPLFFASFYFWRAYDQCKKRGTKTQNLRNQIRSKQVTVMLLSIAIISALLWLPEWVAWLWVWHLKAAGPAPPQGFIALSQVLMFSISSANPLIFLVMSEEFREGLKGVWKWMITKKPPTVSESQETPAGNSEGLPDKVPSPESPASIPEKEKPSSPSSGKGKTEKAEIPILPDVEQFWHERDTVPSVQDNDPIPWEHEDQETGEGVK
FBW7 act: human FBW7 E3 ligase activation, primary screen; normalized activity (activation), % at 26.1 µM; AID 1259310; Q969H0; AlphaScreen FBW7–phospho-cyclin E peptide binding, activator screen; 0.13% of 650,000 active; in the data active = normalized activity above about 1.9%;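 note: purified mutant Fbw7 with reduced substrate affinity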
MITF inh: human MITF inhibition, primary screen | AlphaScreen MITF homodimerization, bead proximity signal | O75030 | 0.91% of 650,000 active | inhibition, % at 2.6 µM | AID 1259374; in the data active = inhibition above about 50%;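 note: 0% = vehicle wells with protein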
Numbers without * were called inactive; . = no result given; ! = a repeat was not active.

SMILES | TEAD-YAP block | GPR151 activ | FBW7 act | MITF inh
O=C(N=C1N=C2C=CC(Br)=CN2Cc2ccccc21)c1cc2ccccc2o1 | -45.6 | -1.2 | 0.6 | 14.2
O=C(Nc1cc2ccccc2oc1=O)c1ccc(Br)cc1 | -25.9 | -0.2 | -0.1 | -12.7
O=C(O)CSc1nc2ccccc2c(=O)n1-c1ccc(F)cc1 | -0.1 | -0.2 | 0.4 | 26.4
O=C(/C=C\Nc1ccc2c(c1)OCO2)c1cccc2ccccc12 | -48.9 | 1.9 | 0.0 | 0.9
COc1ccccc1N1CCN(c2ncnc3c2cnn3-c2cccc(C)c2)CC1 | 15.6 | 2.6 | 0.2 | -6.0
Cc1cccc(-n2ncc3c(NC4CCCCC4)ncnc32)c1 | 53.4* | 2.0 | 0.1 | -6.2
Cc1ccc(C2CC(c3ccc(F)cc3)=NN2c2ccccc2)o1 (centres undefined) | -1.6 | -0.3 | 1.9* | -21.6
CC(C)S(=O)(=O)C1=NSC2=NC(=O)/C(=C\c3ccc([N+](=O)[O-])o3)C(=N)N21 | 5.0 | -2.2 | -0.4 | 53.2*
Brc1ccc(-c2nc(-c3ccc(Br)cc3)c(-c3ccccc3Br)[nH]2)cc1 | -5.7 | 0.3 | 0.1 | 7.8
Cc1cc(Cl)ccc1OCC(=O)Nc1nccs1 | 65.2* | -5.6 | -0.1 | 7.6
CCOC(=O)C1=C(C)N(C)C(=S)NC1c1cccs1 (centres undefined) | 1.1 | -0.2 | 0.0 | -1.8
COc1ccc2c(c1)C(=NNC(N)=S)c1cc(OC)ccc1-2 | 49.6* | 0.3 | -0.2 | 43.7
Nc1ccc(Oc2cccc(Oc3ccc(N)cc3)c2)cc1 | 51.9* | 0.3 | 0.2 | 6.3
CCOC(=O)c1sc(N2C(=O)C(=O)/C(=C(/O)c3ccc(C)cc3)C2c2ccc(OC)cc2)nc1C (centres undefined) | -0.3 | -0.9 | 0.1 | -12.0
Cc1cc(OCCN(C)C)ccc1[N+](=O)[O-] | -3.6 | -1.3 | -0.1 | 39.8
CCOC(=O)Cc1csc(N/N=C\c2ccc(C(F)(F)F)cc2)n1 | 61.1* | -1.3 | 0.3 | 14.3
O=c1nc2n(c3ccccc13)Cc1ccccc1-2 | 10.0 | 1.8 | -0.1 | -1.0
CCCCOC(=O)C1=C(C)NC(=O)NC1c1ccc(F)c(Br)c1 (centres undefined) | 6.4 | 0.7 | 0.1 | -1.6
Cc1ccc(/C=C2/SC(=Nc3cccc(C)c3)NC2=O)cc1 | 7.9 | -0.8 | -0.1 | -11.7
c1ccc(-c2ccc(-c3nc4ccccc4s3)cc2)cc1 | 92.5* | 0.0 | 0.1 | -10.6
CC1CCN(c2c(NCC3CCC(C(=O)NCc4cccnc4)CC3)c(=O)c2=O)CC1 (centres undefined) | 5.4 | -0.1 | -0.1 | 1.8
Cc1cc(NCCc2ccc(O)cc2)nc(Nc2nc3ccccc3n2C)n1 | 5.3 | -0.6 | 0.4 | 0.1
CCCC(=O)NC(c1cccc(F)c1)c1ccc2cccnc2c1O (centres undefined) | 50.1* | -0.2 | -0.7 | 20.4
Cn1nc(-c2ccc(Cl)cc2)nc2c(=O)n(C)c(=O)nc1-2 | -47.7 | -8.3 | -0.2 | 14.1
O=C(NC1CCCCC1)c1cc2n(n1)C(C(F)(F)F)CC(c1ccc(Cl)cc1)N2 (centres undefined) | 1.5 | -0.6 | 0.1 | 13.6
SMILES | TEAD-YAP block | GPR151 activ | FBW7 act | MITF inh
COC(=O)c1c(NC(NC(=O)C(C)C)(C(F)(F)F)C(F)(F)F)sc2c1CCCC2 | 1.2 | 0.1 | -0.1 | -8.0
COc1cccc2c1OC(c1ccccc1Cl)N1N=C(c3ccc(C)o3)CC21 (centres undefined) | 43.7* | -0.7 | 0.0 | 2.8
COc1ccc(C(=O)Nn2c(SCC(=O)NCCc3ccccc3)nc3ccccc3c2=O)cc1 | 70.8* | 2.1 | 0.0 | -1.7
COC(=O)c1cccc(-n2c(C)cc(/C=C(\C#N)C(=O)Nc3ccccc3)c2C)c1 | 38.6* | 0.0 | 0.0 | -5.6
COc1cc(C)ccc1OCc1cc(C(=O)N2CCCCCC2)no1 | -9.5 | -0.4 | 0.0 | 2.5
Cc1nc(C)n(-c2ccc(Nc3ncc(Br)c(-c4cnn(C)c4)n3)cc2)n1 | 77.3* | 0.0 | -0.1 | 7.9
Cc1ccc(-c2cc(C(=O)NN)[nH]n2)c(C)c1 | 43.4* | -1.6 | -0.1 | 2.8
COc1ccccc1N1CCN(c2ncc(C(=O)N3CCN(c4ccccn4)CC3)c3ccccc23)CC1 | 1.2 | -1.2 | 0.6 | 12.6
CCCCC[C@H](O)/C=C/[C@H]1C=CC(=O)[C@@H]1C/C=C\CCCC(=O)O | . | 1.1 | . | -2.9
COc1ccccc1NC(=O)c1cc(F)ccc1[N+](=O)[O-] | 17.5 | -1.0 | 0.1 | 10.1
Cc1ccc(C(=O)Nc2sc3c(c2C(=O)O)CCCCC3)cc1 | 83.4* | -3.2 | -0.1 | -3.5
CC1=NN(c2cccc(C(=O)O)c2)C(=O)/C1=C\c1ccc(-c2cccc(C(=O)O)c2)o1 | -20.2 | 1.9 | -0.7 | 62.5*
COc1cccc(C(=O)/C=C\Nc2ccc3c(c2)OCO3)c1 | 85.4* | -0.6 | -0.3 | 1.3
C=CCOc1ccc(/C=C2/C(=O)ON=C2c2ccccc2)cc1 | -2.2 | -0.4 | 0.0 | 64.8*
O=C(NCC1CCCN(Cc2cccn2-c2cccnc2)C1)c1n[nH]c2ccccc12 (centres undefined) | -6.5 | -1.7 | -0.2 | -2.4
O=C1CN(Cc2ccccc2)c2ccccc2N1 | 95.6* | -1.5 | -0.1 | 6.8
Cc1nn2c(N)c(-c3ccccc3)cnc2c1-c1ccc(Cl)cc1 | 32.9* | 0.7 | 0.1 | -3.7
CC(=O)Nc1ccc(Nc2nc(N3CCN(c4ccccn4)CC3)ncc2C)cc1 | 48.5* | 1.5 | 0.1 | 17.2
COc1ccc(OC)c(C(=O)COC(=O)c2ccc(C)cc2C)c1 | -11.0 | 0.5 | -0.1 | -9.0
CCc1ccc(NC(=O)c2ccc(F)c(S(=O)(=O)N(CC)Cc3ccccc3)c2)cc1 | -2.2 | -0.1 | -0.2 | -5.1
COc1ccc(C2Nc3ccc(C(=O)O)cc3C3C=CCC32)cc1 (centres undefined) | -3.4 | 0.0 | -0.8 | 72.8*
Cc1cc(C)cc(NS(=O)(=O)c2ccc3c4c2CC(=O)N4CC(C)S3)c1 (centres undefined) | 34.0* | 0.2 | -0.3 | 1.5
c1cncc(CCNc2ccnc3c(-c4ccc5ccccc5c4)cnn23)c1 | 58.7* | -0.2 | 0.0 | -7.8
CCOc1cc(/C=C2/C(=N)N3C(c4ccccc4)=CSC3=NC2=O)ccc1OCc1ccccc1 | 7.9 | 0.9 | -0.1 | -1.9
COc1cccc(-c2ccnc(-n3ncc(C(=O)NCc4ccccn4)c3C3CC3)n2)c1 | 13.6 | 0.4 | -0.3 | 14.3
SMILES | TEAD-YAP block | GPR151 activ | FBW7 act | MITF inh
COc1ccccc1N1CCN(C(=S)NCCN2CCOCC2)CC1 | 65.8* | -1.4 | 0.2 | 8.4
COC(=O)C1=C(C(=O)OC)SC(=C2C(=S)C(C)(C)N(C(=O)c3ccccc3-c3ccccc3)c3cc(C)ccc32)S1 | -1.6 | -0.8 | 0.3 | 60.7*
O=C(Nc1ccc2oc(-c3cccc(F)c3)nc2c1)c1cc([N+](=O)[O-])ccc1Cl | 37.0* | -0.1 | 0.2 | 12.8
CCN(CC)CC(=O)Nc1c2c(nc3ccccc13)CCCC2 | -1.4 | -0.4 | 0.0 | 43.8
CC1(C)CC(=O)C2=C(C1)N(c1sc3c(c1C#N)CCCCC3)C(N)=C(C#N)C2c1ccsc1 (centres undefined) | -2.5 | -0.8 | 0.0 | 10.9
CC(C)(C)C1CCc2c(sc3nc(CCC(=O)N4CCN(c5ccccn5)CC4)[nH]c(=O)c23)C1 (centres undefined) | 77.8* | 2.0 | 0.4 | -2.9
O=C(Nc1cccc(O)c1)c1cc(-c2ccco2)nc2ccccc12 | 4.1 | -0.1 | -0.2 | 36.1
